Legend:
Settings in all cases: Compound concentration 20.0 uM
[1] = molecular target: Tyrosine-protein kinase ABL1 (Homo sapiens) (UniProt P00519)
[2] = molecular target: Bromodomain-containing protein 4 (Homo sapiens) (UniProt O60885)
[3] = molecular target: Cyclin-dependent kinase 2 (Homo sapiens) (UniProt P24941)
[4] = molecular target: Casein kinase I isoform delta (Homo sapiens) (UniProt P48730)
[5] = molecular target: Glycogen synthase kinase-3 beta (Homo sapiens) (UniProt P49841)
[6] = molecular target: Mitogen-activated protein kinase 1 (Homo sapiens) (UniProt P28482)
[7] = molecular target: T1, Aurora kinase A (Homo sapiens) (UniProt O14965)
T1 sequence (whole entry): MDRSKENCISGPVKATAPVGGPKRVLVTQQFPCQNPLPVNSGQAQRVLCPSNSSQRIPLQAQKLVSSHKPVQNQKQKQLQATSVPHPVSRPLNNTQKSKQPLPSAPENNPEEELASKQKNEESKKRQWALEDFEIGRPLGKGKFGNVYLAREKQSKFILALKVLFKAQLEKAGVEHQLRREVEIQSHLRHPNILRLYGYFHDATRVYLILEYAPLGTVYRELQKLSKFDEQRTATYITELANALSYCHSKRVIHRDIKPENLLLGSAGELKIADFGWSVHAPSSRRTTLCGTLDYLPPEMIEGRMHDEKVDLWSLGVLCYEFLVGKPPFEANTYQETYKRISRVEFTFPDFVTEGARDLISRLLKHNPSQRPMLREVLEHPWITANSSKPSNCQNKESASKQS

[8] = molecular target: T2, Transcription intermediary factor 1-alpha (Homo sapiens) (UniProt O15164)
T2 sequence (whole entry): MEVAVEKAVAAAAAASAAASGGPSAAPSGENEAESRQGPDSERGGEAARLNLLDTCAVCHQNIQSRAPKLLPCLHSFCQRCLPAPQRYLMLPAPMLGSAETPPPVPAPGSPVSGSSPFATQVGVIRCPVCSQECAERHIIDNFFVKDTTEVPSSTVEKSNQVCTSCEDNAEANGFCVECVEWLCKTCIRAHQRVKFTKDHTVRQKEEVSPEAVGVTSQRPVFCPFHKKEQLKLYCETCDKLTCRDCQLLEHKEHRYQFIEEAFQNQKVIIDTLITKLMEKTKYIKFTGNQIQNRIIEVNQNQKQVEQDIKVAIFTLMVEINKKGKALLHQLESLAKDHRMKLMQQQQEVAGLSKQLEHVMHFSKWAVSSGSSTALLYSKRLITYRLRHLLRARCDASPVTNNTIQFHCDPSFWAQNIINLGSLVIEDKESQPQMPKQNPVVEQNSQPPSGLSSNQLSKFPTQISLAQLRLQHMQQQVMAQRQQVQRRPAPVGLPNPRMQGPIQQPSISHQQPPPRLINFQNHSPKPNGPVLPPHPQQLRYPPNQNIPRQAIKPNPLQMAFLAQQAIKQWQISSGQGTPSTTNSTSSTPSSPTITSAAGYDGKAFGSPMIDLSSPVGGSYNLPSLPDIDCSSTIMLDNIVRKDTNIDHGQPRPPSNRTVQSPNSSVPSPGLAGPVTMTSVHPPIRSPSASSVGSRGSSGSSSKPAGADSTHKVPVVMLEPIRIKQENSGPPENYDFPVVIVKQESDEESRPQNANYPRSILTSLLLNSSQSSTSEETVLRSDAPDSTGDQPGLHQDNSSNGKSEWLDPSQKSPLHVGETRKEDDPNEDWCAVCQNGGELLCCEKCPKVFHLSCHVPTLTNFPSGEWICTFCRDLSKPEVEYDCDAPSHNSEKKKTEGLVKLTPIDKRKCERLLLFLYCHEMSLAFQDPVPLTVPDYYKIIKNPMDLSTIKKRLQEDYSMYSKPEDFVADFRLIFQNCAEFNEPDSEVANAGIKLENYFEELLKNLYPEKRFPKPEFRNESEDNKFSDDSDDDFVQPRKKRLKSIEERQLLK

Glycogen synthase kinase-3 beta (Homo sapiens), sequence (P49841 whole entry, looked up): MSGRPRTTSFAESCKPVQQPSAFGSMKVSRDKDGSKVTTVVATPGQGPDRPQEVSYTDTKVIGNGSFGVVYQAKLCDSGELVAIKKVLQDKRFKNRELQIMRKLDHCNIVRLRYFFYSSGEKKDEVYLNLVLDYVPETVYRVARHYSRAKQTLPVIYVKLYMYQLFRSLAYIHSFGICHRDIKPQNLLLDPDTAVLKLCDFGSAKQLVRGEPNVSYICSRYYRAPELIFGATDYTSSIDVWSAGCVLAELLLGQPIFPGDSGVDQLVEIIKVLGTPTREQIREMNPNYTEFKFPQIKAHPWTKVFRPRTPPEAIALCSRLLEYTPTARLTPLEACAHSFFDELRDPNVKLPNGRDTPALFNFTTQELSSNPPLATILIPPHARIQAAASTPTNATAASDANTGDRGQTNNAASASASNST
Mitogen-activated protein kinase 1 (Homo sapiens), sequence (P28482 whole entry): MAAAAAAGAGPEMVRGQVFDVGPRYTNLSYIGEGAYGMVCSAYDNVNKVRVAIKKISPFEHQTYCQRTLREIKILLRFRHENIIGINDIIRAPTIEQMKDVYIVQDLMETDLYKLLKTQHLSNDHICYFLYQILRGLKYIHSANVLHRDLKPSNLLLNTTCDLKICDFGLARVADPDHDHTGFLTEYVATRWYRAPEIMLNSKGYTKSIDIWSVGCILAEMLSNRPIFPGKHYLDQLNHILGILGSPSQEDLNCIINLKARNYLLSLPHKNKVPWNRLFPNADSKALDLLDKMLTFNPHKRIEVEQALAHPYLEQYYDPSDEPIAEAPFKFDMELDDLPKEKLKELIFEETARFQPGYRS
Tyrosine-protein kinase ABL1 (Homo sapiens), sequence (P00519 whole entry): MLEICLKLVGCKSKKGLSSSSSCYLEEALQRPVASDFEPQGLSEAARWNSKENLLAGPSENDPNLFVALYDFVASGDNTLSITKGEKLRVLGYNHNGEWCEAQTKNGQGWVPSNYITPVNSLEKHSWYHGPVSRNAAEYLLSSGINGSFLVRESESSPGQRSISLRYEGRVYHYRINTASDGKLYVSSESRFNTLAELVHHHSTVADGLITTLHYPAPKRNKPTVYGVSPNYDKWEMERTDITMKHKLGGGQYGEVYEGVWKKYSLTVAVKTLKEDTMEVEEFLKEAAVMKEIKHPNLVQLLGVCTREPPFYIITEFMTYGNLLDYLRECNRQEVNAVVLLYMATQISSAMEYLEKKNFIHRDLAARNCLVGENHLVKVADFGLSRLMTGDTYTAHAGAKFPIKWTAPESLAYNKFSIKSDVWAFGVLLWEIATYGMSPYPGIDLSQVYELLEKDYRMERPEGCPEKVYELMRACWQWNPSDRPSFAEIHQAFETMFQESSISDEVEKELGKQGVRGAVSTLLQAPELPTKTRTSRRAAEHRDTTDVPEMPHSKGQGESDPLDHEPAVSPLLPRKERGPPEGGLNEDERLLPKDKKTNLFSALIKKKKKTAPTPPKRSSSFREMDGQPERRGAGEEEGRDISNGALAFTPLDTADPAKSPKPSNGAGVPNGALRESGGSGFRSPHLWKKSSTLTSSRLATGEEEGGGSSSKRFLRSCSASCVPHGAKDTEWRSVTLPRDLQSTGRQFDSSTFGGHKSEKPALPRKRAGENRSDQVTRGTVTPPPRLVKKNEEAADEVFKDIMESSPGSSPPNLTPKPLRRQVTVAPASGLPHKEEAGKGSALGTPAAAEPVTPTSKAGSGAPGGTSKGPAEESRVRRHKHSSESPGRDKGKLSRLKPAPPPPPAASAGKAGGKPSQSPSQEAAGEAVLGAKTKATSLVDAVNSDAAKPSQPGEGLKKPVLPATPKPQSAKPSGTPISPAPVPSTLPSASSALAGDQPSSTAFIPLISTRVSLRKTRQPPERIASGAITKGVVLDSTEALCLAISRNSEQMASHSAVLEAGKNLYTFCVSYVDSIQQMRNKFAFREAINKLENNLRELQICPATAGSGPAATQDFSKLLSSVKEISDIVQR
Casein kinase I isoform delta (Homo sapiens), sequence (P48730 whole entry, looked up, canonical isoform): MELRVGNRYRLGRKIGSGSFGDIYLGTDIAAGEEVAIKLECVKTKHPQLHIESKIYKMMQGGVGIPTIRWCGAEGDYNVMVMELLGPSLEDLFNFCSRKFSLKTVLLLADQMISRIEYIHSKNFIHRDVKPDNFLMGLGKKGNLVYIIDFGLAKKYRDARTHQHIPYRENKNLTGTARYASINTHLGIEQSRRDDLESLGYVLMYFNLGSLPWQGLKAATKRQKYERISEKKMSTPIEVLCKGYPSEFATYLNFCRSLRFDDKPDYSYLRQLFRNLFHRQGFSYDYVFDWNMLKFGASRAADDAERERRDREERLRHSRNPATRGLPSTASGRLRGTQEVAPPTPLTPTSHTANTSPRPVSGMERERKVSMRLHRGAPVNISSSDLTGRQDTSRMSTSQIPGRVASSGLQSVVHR

| SMILES | ΔTm [1] [°C] | ΔTm [2] [°C] | ΔTm [3] [°C] | ΔTm [4] [°C] | ΔTm [5] [°C] | ΔTm [6] [°C] | ΔTm [7] [°C] | ΔTm [8] [°C] |
| --- | --- | --- | --- | --- | --- | --- | --- | --- |
| CC(=O)C(=Cc1cc(O)c(O)c([N+](=O)[O-])c1)C(C)=O | 0.06 | 0.74 | 0.04 | -0.82 | -0.72 | 0.27 | 0.07 | 0.21 |
| COCCOc1cc(CC2CCN(CCc3ccc4c(c3)C(=O)CCO4)CC2)ccc1Br | 0.83 | -2.23 | 0.15 | -0.07 | -0.17 | 0.56 | -2.41 | -0.98 |
| COc1cc2c(NCC3CCN(C)CC3)cc(-c3ccc(C)o3)nc2cc1OCCCN1CCCC1 | -0.17 | -1.85 | 0.22 | 0.3 | -1.71 | 0.07 | 0.46 | -1.43 |
| Oc1ccc(-c2c(-c3ccccc3)nn3c(C(F)(F)F)cc(C(F)(F)F)nc23)cc1 | 2.06 | -1.27 | 0.46 | 0.39 | -0.06 | -0.2 | -0.53 | -0.6 |
| CN(C)Cc1ccc(S(=O)(=O)n2ccc(/C=C/C(=O)NO)c2)cc1 | 0.75 | -1.99 | 0.61 | 0.25 | -0.79 | -0.07 | -0.28 | -1.27 |
| N=C(N)N/N=C/c1cccc(Cl)c1Cl | 0.36 | -1.26 | -0.05 | 0.55 | -0.98 | 0.2 | -0.81 | -0.47 |
| NS(=O)(=O)OC[C@H]1C[C@@H](Nc2ccnc3cc(-c4cccc(SC(F)(F)F)c4)nn23)[C@H](O)[C@@H]1O | 1.49 | 1.04 | 0.04 | 0.4 | -1.24 | 0.75 | -1.12 | 1.39 |
| Cc1ccc([N+](=O)[O-])cc1S(=O)(=O)N(C)C | 0.7 | -1.98 | 0.09 | -0.33 | -0.61 | 0.1 | -2.12 | -0.39 |
